# Laboratory results as given in paper PMC11062922 (Nature Chemical Biology, 2023).
# Like-named read-outs stand apart in the source and are kept apart here.
# How the values were obtained:
# AAK1 = system: AAK1; parameters: species or system human, MV4-11 + K-562 + COLO205 + SK-N-BE2 + OVCAR-8; settings: read-out: apparent Kd, n = 1
# BMP2K = system: BMP2K; parameters: species or system human, MV4-11 + K-562 + COLO205 + SK-N-BE2 + OVCAR-8; settings: read-out: apparent Kd, n = 1
# CLK1 = system: CLK1; parameters: species or system human, MV4-11 + K-562 + COLO205 + SK-N-BE2 + OVCAR-8; settings: read-out: apparent Kd, n = 1
# CLK4 = system: CLK4; parameters: species or system human, MV4-11 + K-562 + COLO205 + SK-N-BE2 + OVCAR-8; settings: read-out: apparent Kd, n = 1
# CSNK2A2 = system: CSNK2A2; parameters: species or system human, MV4-11 + K-562 + COLO205 + SK-N-BE2 + OVCAR-8; settings: read-out: apparent Kd, n = 1
# GSK3A = system: GSK3A; parameters: species or system human, MV4-11 + K-562 + COLO205 + SK-N-BE2 + OVCAR-8; settings: read-out: apparent Kd, n = 1
# GSK3B = system: GSK3B; parameters: species or system human, MV4-11 + K-562 + COLO205 + SK-N-BE2 + OVCAR-8; settings: read-out: apparent Kd, n = 1
# NUAK1 = system: NUAK1; parameters: species or system human, MV4-11 + K-562 + COLO205 + SK-N-BE2 + OVCAR-8; settings: read-out: apparent Kd; compound concentrations: 100 nM and 1000 nM (sheet 'Samples'), CATDS: 0.242637090604084; n = 1
# Q6ZSR9 = Q6ZSR9 (human, UniProt Q6ZSR9); parameters: species or system MV4-11 + K-562 + COLO205 + SK-N-BE2 + OVCAR-8; settings: read-out: apparent Kd, n = 1
# Chain of Q6ZSR9 (Q6ZSR9 whole entry, looked up): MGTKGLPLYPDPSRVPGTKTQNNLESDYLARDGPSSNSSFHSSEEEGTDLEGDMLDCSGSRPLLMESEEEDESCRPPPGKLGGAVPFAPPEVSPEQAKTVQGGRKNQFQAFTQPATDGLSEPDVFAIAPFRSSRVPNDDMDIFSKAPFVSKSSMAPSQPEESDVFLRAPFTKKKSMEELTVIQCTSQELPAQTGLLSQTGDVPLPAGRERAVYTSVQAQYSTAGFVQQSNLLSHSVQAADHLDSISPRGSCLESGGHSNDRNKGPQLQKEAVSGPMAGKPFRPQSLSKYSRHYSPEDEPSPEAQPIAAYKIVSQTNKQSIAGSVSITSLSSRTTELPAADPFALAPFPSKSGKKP
# PKN1 = system: PKN1; parameters: species or system human, MV4-11 + K-562 + COLO205 + SK-N-BE2 + OVCAR-8; settings: read-out: apparent Kd, n = 1
# CSNK2A1;CSNK2A3 = system: CSNK2A1;CSNK2A3; parameters: species or system human, MV4-11 + K-562 + COLO205 + SK-N-BE2 + OVCAR-8; settings: read-out: apparent Kd; compound concentrations:100 nM and 1000 nM (sheet 'Samples'); n = 1
# FLT4 = system: FLT4; parameters: species or system human, MV4-11 + K-562 + COLO205 + SK-N-BE2 + OVCAR-8; settings: read-out: apparent Kd; compound concentrations:100 nM and 1000 nM (sheet 'Samples'); n = 1
# GAK = system: GAK; parameters: species or system human, MV4-11 + K-562 + COLO205 + SK-N-BE2 + OVCAR-8; settings: read-out: apparent Kd; compound concentrations:100 nM and 1000 nM (sheet 'Samples'); n = 1
# PAK4 = system: PAK4; parameters: species or system human, MV4-11 + K-562 + COLO205 + SK-N-BE2 + OVCAR-8; settings: read-out: apparent Kd; compound concentrations:100 nM and 1000 nM (sheet 'Samples'); n = 1
# PKN3 = system: PKN3; parameters: species or system human, MV4-11 + K-562 + COLO205 + SK-N-BE2 + OVCAR-8; settings: read-out: apparent Kd; compound concentrations:100 nM and 1000 nM (sheet 'Samples'); n = 1
# PRKAG1 = system: PRKAG1; parameters: species or system human, MV4-11 + K-562 + COLO205 + SK-N-BE2 + OVCAR-8; settings: read-out: apparent Kd; compound concentrations:100 nM and 1000 nM (sheet 'Samples'); n = 1
# RET = system: RET; parameters: species or system human, MV4-11 + K-562 + COLO205 + SK-N-BE2 + OVCAR-8; settings: read-out: apparent Kd; compound concentrations:100 nM and 1000 nM (sheet 'Samples'); n = 1
# SIK2 = system: SIK2; parameters: species or system human, MV4-11 + K-562 + COLO205 + SK-N-BE2 + OVCAR-8; settings: read-out: apparent Kd; compound concentrations:100 nM and 1000 nM (sheet 'Samples'); n = 1
# [1] = compound concentrations:100 nM and 1000 nM (sheet 'Samples')
structure (smiles),measurement,setting,value
CCN(CC)Cc1ccc(Nc2nccc(-c3cnn4ncccc34)n2)cc1 [GW780056X],potency estimated from few doses,"AAK1; compound concentrations: 100 nM and 1000 nM (sheet 'Samples'), CATDS: 2.17265123337868E-2",1010 nM
same,potency estimated from few doses,"BMP2K; compound concentrations: 100 nM and 1000 nM (sheet 'Samples'), CATDS: 1.8132469854257299E-2",1950 nM
same,potency estimated from few doses,"CLK1; compound concentrations: 100 nM and 1000 nM (sheet 'Samples'), CATDS: 3.2985166948547001E-2",346 nM
same,potency estimated from few doses,"CLK4; compound concentrations: 100 nM and 1000 nM (sheet 'Samples'), CATDS: 3.0818268189282499E-2",403 nM
same,potency estimated from few doses,"CSNK2A2; compound concentrations: 100 nM and 1000 nM (sheet 'Samples'), CATDS: 1.97839070790959E-2",1380 nM
same,potency estimated from few doses,"GSK3A; compound concentrations: 100 nM and 1000 nM (sheet 'Samples'), CATDS: 2.5871712918447001E-2",616 nM
same,potency estimated from few doses,"GSK3B; compound concentrations: 100 nM and 1000 nM (sheet 'Samples'), CATDS: 2.3506229340690101E-2",798 nM
same,potency estimated from few doses,NUAK1,11.6 nM
same,potency estimated from few doses,"Q6ZSR9; compound concentrations: 100 nM and 1000 nM (sheet 'Samples'), CATDS: 2.1989322106712401E-2",971 nM
Cc1ccccc1C1=C(c2cn(C)c3ccccc23)C(=O)NC1=O [RO0317612-000],potency estimated from few doses,"AAK1; compound concentrations: 100 nM and 1000 nM (sheet 'Samples'), CATDS: 0.12392874635964",1650 nM
O=C1N=C(NCc2c(Cl)cccc2Cl)S/C1=C\c1ccc2ncccc2c1 [RO4600445-000],potency estimated from few doses,"AAK1; compound concentrations: 100 nM and 1000 nM (sheet 'Samples'), CATDS: 0.26661690920713499",1130 nM
same,potency estimated from few doses,"CLK4; compound concentrations: 100 nM and 1000 nM (sheet 'Samples'), CATDS: 0.27673451036998298",1050 nM
same,potency estimated from few doses,"Q6ZSR9; compound concentrations: 100 nM and 1000 nM (sheet 'Samples'), CATDS: 0.220638600653874",1680 nM
Cl.Cl.NC(CNC(=O)c1cc(Br)c(-c2ccnc3[nH]ccc23)s1)c1ccccc1.NC(CNC(=O)c1cc(Br)c(-c2ccnc3[nH]ccc23)s1)c1ccccc1 (centres unmarked) [GSK1322949A],potency estimated from few doses,"AAK1; compound concentrations: 100 nM and 1000 nM (sheet 'Samples'), CATDS: 3.1655313708127797E-2",1070 nM
same,potency estimated from few doses,"BMP2K; compound concentrations: 100 nM and 1000 nM (sheet 'Samples'), CATDS: 4.4675050363511E-2",552 nM
same,potency estimated from few doses,"CLK4; compound concentrations: 100 nM and 1000 nM (sheet 'Samples'), CATDS: 3.1125873030522201E-2",1120 nM
same,potency estimated from few doses,"PKN1; compound concentrations: 100 nM and 1000 nM (sheet 'Samples'), CATDS: 2.3359167172179899E-2",2380 nM
same,potency estimated from few doses,"Q6ZSR9; compound concentrations: 100 nM and 1000 nM (sheet 'Samples'), CATDS: 3.14131871336574E-2",1090 nM
Cc1cc(-c2ccnc(Nc3cccc(C#N)c3)n2)cc(C)c1O [GSK1440913A],potency estimated from few doses,"AAK1; compound concentrations: 100 nM and 1000 nM (sheet 'Samples'), CATDS: 0.22953291556049499",120 nM
same,potency estimated from few doses,"BMP2K; compound concentrations: 100 nM and 1000 nM (sheet 'Samples'), CATDS: 0.10539472264710199",564 nM
same,potency estimated from few doses,"Q6ZSR9; compound concentrations: 100 nM and 1000 nM (sheet 'Samples'), CATDS: 0.240078758272596",111 nM
CS(=O)(=O)CCn1c(=O)c(Oc2ccc(F)cc2F)cc2cnc(NC3CCOCC3)nc21 [RO5027956-000],potency estimated from few doses,AAK1; [1],968 nM
same,potency estimated from few doses,BMP2K; [1],1020 nM
same,potency estimated from few doses,CLK1; [1],1120 nM
same,potency estimated from few doses,CLK4; [1],1240 nM
same,potency estimated from few doses,CSNK2A1;CSNK2A3,1100 nM
same,potency estimated from few doses,CSNK2A2; [1],1530 nM
same,potency estimated from few doses,FLT4,1390 nM
same,potency estimated from few doses,GAK,422 nM
same,potency estimated from few doses,GSK3A; [1],592 nM
same,potency estimated from few doses,GSK3B; [1],601 nM
same,potency estimated from few doses,PAK4,1270 nM
same,potency estimated from few doses,PKN1; [1],1540 nM
same,potency estimated from few doses,PKN3,1230 nM
same,potency estimated from few doses,PRKAG1,812 nM
same,potency estimated from few doses,Q6ZSR9; [1],932 nM
same,potency estimated from few doses,RET,823 nM
same,potency estimated from few doses,SIK2,1100 nM
